According to PubChem BioAssay (NCATS):
Several values for one entry are separate records, joined by “and”; a condition that tells them apart may be missing. Equal entries are not always repeated. Activity calls are given as the source filed them. Unless noted, calls come from the whole dose curve; as a rule, active = well fitted curve in the direction sought with a large enough effect; inconclusive = small, poorly fitted or top-dose-only effect, or another doubt; inactive = no such curve, though single readings can be large; an effect the other way counts as inactive or inconclusive.

Key:
[1] = molecular target: Guanine nucleotide-binding protein G(i) subunit alpha-1 (Homo sapiens) (UniProt P63096); assay: qHTS Assay for Inhibitors of RGS12 GoLoco Motif Activity (Green Fluorophore) (AID 879);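 note: 0% = labeled peptide with Gαi1 and full inhibition = labeled peptide alone without protein; negative values mean loss of peptide binding seen as reduced polarization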
Chain of Guanine nucleotide-binding protein G(i) subunit alpha-1 (Homo sapiens) (P63096 whole entry, looked up): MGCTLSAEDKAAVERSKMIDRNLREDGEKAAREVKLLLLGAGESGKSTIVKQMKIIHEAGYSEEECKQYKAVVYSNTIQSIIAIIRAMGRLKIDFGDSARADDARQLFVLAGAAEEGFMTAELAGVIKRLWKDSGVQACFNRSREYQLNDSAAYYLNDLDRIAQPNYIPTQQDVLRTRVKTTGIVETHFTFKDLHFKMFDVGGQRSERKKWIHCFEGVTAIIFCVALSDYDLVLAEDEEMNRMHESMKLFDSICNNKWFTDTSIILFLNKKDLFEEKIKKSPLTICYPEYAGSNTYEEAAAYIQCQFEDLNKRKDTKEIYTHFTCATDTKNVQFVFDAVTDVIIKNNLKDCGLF
Procedure, shortened: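 Fluorescence polarization assay: 50 nM Gαi1 with 10 nM FITC-labeled RGS12 GoLoco peptide in 10 mM Tris pH 7.5, 150 mM NaCl, 0.1 mM GDP, 0.05% NP40, 10 min at room temperature with compound.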

[2] = qHTS Assay for Identification of Small Molecule Agonists for Thrombopoietin (TPO) Signaling Pathway (AID 917); note: % is set by controls: 0 for no effect and ±100 for the full control effect
Procedure, shortened: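 Activators of TPO signaling were sought in murine Ba/F3 cells transfected with the human receptor, using a luciferase gene driven by the Glycoprotein IIb promoter; 24-hr compound exposure at 37 C alongside 26 pM TPO, in IL-3-free medium.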

[3] = molecular target: Pyruvate kinase (Leishmania mexicana) (UniProt Q27686); assay: qHTS Validation Assay for Inhibitors of Leishmania Mexicana Pyruvate Kinase (AID 945);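 note: 0% = DMSO only neutral control wells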
Chain of Pyruvate kinase (Leishmania mexicana) (Q27686 2-499 E452W): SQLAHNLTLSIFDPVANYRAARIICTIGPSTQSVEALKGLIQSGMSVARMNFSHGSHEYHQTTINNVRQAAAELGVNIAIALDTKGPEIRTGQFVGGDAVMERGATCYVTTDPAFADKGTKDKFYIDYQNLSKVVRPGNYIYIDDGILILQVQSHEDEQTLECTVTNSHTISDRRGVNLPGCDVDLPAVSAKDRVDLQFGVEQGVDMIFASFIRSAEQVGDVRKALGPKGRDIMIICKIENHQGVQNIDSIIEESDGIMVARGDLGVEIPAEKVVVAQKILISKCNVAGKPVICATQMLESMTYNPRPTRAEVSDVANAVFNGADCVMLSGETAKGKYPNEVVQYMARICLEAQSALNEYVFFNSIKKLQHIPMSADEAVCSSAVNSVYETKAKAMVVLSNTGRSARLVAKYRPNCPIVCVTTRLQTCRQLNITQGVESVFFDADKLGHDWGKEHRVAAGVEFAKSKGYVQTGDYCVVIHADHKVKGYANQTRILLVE
Procedure, shortened: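 Eight-point qHTS titrations; enzyme 0.2 nM LmPYK (E451W mutant); substrates 0.5 mM PEP, 0.1 mM ADP; 7 mM MgCl2; 1 h room temperature; PKLight luminescence normalized to neutral control.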

[4] = molecular target: Pyruvate kinase PKM (Homo sapiens) (UniProt P14618); assay: qHTS Assay for Activators of Human Muscle Pyruvate Kinase (AID 954; active = well fitted curve in the direction sought with a large enough effect, not every such curve was filed as active; inconclusive = small, poorly fitted or top-dose-only effect, or effect the other way, or another doubt; inactive = no such curve, though single readings can be large or run the other way;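 note: 0% = uninhibited enzyme and -100% = no enzyme or full thiadiazolimine inhibition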)
Chain of Pyruvate kinase PKM (Homo sapiens) (P14618 whole entry, looked up): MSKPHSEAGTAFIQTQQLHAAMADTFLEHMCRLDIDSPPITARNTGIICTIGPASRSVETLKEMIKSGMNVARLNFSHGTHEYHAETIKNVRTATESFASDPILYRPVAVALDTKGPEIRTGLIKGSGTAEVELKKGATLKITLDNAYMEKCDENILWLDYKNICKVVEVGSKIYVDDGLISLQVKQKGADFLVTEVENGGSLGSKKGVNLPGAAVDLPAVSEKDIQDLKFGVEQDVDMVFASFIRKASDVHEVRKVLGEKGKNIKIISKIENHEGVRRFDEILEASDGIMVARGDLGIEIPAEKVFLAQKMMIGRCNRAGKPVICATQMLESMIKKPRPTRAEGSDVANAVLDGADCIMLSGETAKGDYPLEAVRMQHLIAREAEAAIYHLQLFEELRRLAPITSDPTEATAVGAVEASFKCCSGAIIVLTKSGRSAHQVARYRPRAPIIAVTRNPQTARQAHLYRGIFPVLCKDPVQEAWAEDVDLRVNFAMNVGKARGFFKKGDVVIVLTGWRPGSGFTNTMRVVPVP
Procedure, shortened: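 Human PKM2 activity is measured as ATP generation, detected by luciferase-coupled luminescence. The enzyme (0.1 nM) acts on 0.5 mM PEP and 0.1 mM ADP for 1 h at ambient temperature; data are normalized to uninhibited and full-inhibition wells.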

[5] = molecular target: Alpha-galactosidase A (Homo sapiens) (UniProt P06280); assay: Counterscreen for Glucocerebrosidase Inhibitors: qHTS Assay for Human alpha-Galactosidase at pH 4.5 (AID 992); note: 0% is about no effect
Procedure, shortened: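 Quantitative HTS: compounds tested from 0.7 nM up to 77 uM against 2 nM enzyme with 80 uM 4-MU alpha-D-galactopyranoside. The 20 min room-temperature reaction is stopped with 1M NaOH/1M glycine, pH 10.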

[6] = molecular target: alpha-glucosidase (Oryza sativa, rice) (UniProt Q653V4); assay: Counterscreen for Glucocerebrosidase Inhibitors: qHTS Assay for Rice alpha-Glucosidase at pH 5.0 (AID 997);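 note: 0% = full activity with enzyme and -100% = basal without enzyme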
Procedure, shortened: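 Rice alpha-glucosidase (4 nM final) with 400 uM 4-methylumbelliferyl-alpha-D-glucopyranoside in citrate buffer pH 5.0, 20 min at room temperature, stopped at pH 10; fluorescence 365/440 nm, compounds 0.7 nM–77 uM, AC50 from Hill fits.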

[7] = molecular target: Cytochrome P450 2C9 (Homo sapiens) (UniProt P11712); assay: qHTS Assay for Inhibitors and Substrates of Cytochrome P450 2C9 (AID 883); note: nearly all actives have a fitted effect of over 60% in size; note: potency is the fitted concentration of half-maximal effect
Chain of Cytochrome P450 2C9 (Homo sapiens) (P11712 whole entry, looked up): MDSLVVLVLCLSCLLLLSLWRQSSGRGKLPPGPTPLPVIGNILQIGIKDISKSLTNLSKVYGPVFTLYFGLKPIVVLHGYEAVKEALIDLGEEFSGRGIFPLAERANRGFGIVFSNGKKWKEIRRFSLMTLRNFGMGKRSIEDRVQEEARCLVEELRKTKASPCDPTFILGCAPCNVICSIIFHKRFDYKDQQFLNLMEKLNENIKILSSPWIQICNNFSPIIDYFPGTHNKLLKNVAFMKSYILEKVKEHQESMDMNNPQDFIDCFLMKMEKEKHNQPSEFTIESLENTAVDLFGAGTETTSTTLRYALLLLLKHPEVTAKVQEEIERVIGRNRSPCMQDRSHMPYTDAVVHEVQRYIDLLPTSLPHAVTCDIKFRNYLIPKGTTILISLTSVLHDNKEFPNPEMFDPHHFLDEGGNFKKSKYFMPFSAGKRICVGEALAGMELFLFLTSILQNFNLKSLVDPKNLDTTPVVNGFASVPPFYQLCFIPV
Procedure, shortened: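 CYP2C9 deoxyluciferin hydroxylation, 37C, 60 min with NADPH regeneration; 10nM enzyme, 100uM Luciferin-H (KM). Glo detection reagent stopped reaction; luminescence normalized to sulphaphenazole (57uM) full inhibition.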

[8] = molecular target: Peroxisome proliferator-activated receptor delta (Homo sapiens) (UniProt Q03181); assay: qHTS assay for small molecule agonists of peroxisome proliferator-activated receptor delta signaling (AID 588534; calls by dose curve;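 note: 0% = DMSO basal wells and 100% = positive control agonist at 10 µM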)
Procedure, shortened: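 Reporter cells were plated and held 5 hrs at 37 C before compounds were added. After 18 hrs at 37 C, CCF4 dye was loaded for 2 hrs at RT and fluorescence measured.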

[9] = molecular target: Retinoic acid receptor RXR-alpha (Homo sapiens) (UniProt P19793); assay: qHTS assay for small molecule agonists of retinoid X receptor alpha signaling (AID 588544; calls by dose curve;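 note: 0% = DMSO basal wells and 100% = reference agonist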)
[10] = molecular target: Thyroid hormone receptor beta (Homo sapiens) (UniProt P10828); assay: qHTS assay for small molecule antagonists of thyroid hormone receptor beta signaling (AID 588547; active = well fitted inhibition curve with a large enough effect in the signal ratio, with a control signal flat, not every such curve was filed as active; inconclusive = small, poorly fitted or top-dose-only effect, or effect the other way, or a change in a side signal; the % refers to the signal ratio;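 note: cells stimulated with 0.4 nM T3 agonist during compound exposure; series mostly up to about 77 µM; % is set by controls: 0 for no effect and ±100 for the full control effect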); conditions: TR-UAS-bla HEK293, beta-lactamase ratio, antagonist mode, 18 h
Chain of Thyroid hormone receptor beta (Homo sapiens) (P10828 whole entry, looked up): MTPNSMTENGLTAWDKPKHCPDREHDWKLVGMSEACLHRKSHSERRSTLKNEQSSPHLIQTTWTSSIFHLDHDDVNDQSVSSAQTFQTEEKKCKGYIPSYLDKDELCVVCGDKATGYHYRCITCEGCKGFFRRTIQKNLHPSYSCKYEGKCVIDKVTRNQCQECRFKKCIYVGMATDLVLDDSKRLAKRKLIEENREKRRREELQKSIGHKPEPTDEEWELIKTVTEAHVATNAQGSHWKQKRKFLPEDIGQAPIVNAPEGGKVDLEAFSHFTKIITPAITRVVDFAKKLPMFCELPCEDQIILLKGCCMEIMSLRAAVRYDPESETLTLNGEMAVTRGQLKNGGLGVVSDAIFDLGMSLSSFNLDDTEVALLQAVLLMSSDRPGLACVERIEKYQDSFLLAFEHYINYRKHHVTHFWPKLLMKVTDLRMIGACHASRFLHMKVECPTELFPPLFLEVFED
Procedure, shortened: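 TR-UAS-bla GripTite HEK293 cells in 2% charcoal/dextran FBS medium were preincubated 4 h at 37 C, given compound (0.59 nM to 92 uM) plus 0.4 nM T3 (final) for 18 h, then CCF4 for 2 h at RT; Hill fit gave IC50.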

[11] = qHTS assay for environmental chemicals that activate the Aryl hydrocarbon Receptor (AhR) signaling pathway (AID 651777); conditions: 1A2-DRE human hepatoma cells, luciferase, 24 h; activation: active compounds read high; note: % of control where 0% means no effect; nearly all actives have a fitted effect of over 15% in size
Procedure, shortened: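 Concentration–response screening used 1,200 1A2-DRE cells per well, 24 hr compound exposure (37 C, 5% CO2), and One-Glo luminescence as the AhR-driven CYP1A2 reporter signal.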

[12] = molecular target: Estrogen receptor (Homo sapiens) (UniProt P03372); assay: qHTS assay for small molecule antagonists of estrogen receptor alpha signaling (AID 588513; active = well fitted curve in the direction sought with a large enough effect in the signal ratio, with a control signal flat, not every such curve was filed as active; inconclusive = small, poorly fitted or top-dose-only effect, or effect the other way, or a change in a side signal; inactive = no such curve, though single readings can be large or run the other way; the % refers to the signal ratio; note: potency is the fitted concentration of half-maximal effect)
Chain of Estrogen receptor (Homo sapiens) (P03372 whole entry, looked up): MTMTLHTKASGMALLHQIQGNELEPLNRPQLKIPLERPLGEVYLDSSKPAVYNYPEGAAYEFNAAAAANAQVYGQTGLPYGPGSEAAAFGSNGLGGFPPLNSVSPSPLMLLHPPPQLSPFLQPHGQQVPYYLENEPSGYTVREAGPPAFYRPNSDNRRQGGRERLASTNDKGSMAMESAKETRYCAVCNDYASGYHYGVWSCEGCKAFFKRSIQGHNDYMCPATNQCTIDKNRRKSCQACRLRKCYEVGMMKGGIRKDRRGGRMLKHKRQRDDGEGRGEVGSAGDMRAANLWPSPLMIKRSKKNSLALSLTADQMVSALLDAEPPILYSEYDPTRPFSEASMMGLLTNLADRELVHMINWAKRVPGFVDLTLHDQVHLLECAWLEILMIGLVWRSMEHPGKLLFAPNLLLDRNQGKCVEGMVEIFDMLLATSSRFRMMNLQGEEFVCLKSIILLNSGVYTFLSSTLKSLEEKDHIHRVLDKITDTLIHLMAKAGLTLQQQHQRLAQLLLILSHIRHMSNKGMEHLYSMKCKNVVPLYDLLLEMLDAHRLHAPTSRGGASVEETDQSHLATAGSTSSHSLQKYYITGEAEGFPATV
Procedure, shortened: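 Beta-lactamase reporter, antagonist mode, HEK 293 GripTite cells; 0.5nM E2 stimulus, 18 h, 37 C; CCF4 dye 2 h RT; fluorescence. IC50 and efficacy from Hill fits, normalized to E2 and DMSO.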

[13] = qHTS assay for small molecule activators of the human pregnane X receptor (PXR) signaling pathway (AID 720659; call rule not given here; note: 0% is about no effect)
[14] = molecular target: Estrogen receptor (Homo sapiens) (UniProt P03372); assay: qHTS assay for small molecule agonists of estrogen receptor alpha signaling (AID 588514; calls by dose curve;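 note: 0% = vehicle only and 100% = reference agonist; nearly all actives have a fitted effect of over 70% in size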)
Procedure, shortened: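 Reporter-gene assay. […] controls beta-lactamase in HEK 293 GripTite cells; after 18 hrs with compound, CCF4 substrate is added for 2 hrs and fluorescence is read.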

[15] = molecular target: Bile acid receptor (Homo sapiens) (UniProt Q96RI1); assay: qHTS assay for small molecule antagonists of farnesoid X receptor signaling (AID 588526; calls by dose curve; note: % is set by controls: 0 for no effect and ±100 for the full control effect)
Chain of Bile acid receptor (Homo sapiens) (Q96RI1 whole entry, looked up): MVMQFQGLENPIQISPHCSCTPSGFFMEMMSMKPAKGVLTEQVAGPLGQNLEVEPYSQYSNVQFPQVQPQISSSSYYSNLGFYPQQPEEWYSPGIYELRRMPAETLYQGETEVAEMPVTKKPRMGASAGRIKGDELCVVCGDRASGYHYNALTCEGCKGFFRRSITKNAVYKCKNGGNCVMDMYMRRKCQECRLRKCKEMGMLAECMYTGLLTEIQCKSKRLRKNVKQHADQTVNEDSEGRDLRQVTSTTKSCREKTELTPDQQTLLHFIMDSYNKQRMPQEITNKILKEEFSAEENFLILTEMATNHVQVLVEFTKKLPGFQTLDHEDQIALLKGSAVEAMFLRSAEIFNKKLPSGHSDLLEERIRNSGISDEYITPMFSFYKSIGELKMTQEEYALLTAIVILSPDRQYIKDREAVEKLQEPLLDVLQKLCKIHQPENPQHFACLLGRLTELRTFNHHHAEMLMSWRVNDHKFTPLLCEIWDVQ
Procedure, shortened: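 Concentration-response titrations were fitted to the Hill equation for half-maximal inhibition and maximal response, with data normalised to 50 uM chenodeoxycholic acid and DMSO control wells. Cells: FXR-UAS-bla HEK293T, dialyzed FBS.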

[16] = molecular target: Bile acid receptor (Homo sapiens) (UniProt Q96RI1); assay: qHTS assay for small molecule agonists of farnesoid X receptor signaling (AID 588527; calls by dose curve;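 note: series mostly up to about 77 µM; 0% = vehicle basal and 100% = reference agonist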); conditions: HEK293T FXR-UAS-bla, beta-lactamase ratio, 16 h; active compounds read high
Procedure, shortened: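 Agonist-mode beta-lactamase reporter in GeneBLAzer FXR-UAS-bla HEK293T cells, titration up to 92 uM, 16 h exposure at 37 C, CCF4 fluorescence. Response scaled to DMSO (0%) and 100 uM chenodeoxycholic acid (100%), then Hill-fitted for EC50 and efficacy.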

[17] = molecular target: Glucocorticoid receptor (Homo sapiens) (UniProt P04150); assay: qHTS assay for small molecule antagonists of glucocorticoid receptor signaling (AID 588533; active = well fitted inhibition curve with a large enough effect in the signal ratio, with a control signal flat, not every such curve was filed as active; inconclusive = small, poorly fitted or top-dose-only effect, or effect the other way, or a change in a side signal; the % refers to the signal ratio;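 note: cells stimulated with 2 nM dexamethasone as agonist; % is set by controls: 0 for no effect and ±100 for the full control effect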)
Chain of Glucocorticoid receptor (Homo sapiens) (P04150 whole entry, looked up): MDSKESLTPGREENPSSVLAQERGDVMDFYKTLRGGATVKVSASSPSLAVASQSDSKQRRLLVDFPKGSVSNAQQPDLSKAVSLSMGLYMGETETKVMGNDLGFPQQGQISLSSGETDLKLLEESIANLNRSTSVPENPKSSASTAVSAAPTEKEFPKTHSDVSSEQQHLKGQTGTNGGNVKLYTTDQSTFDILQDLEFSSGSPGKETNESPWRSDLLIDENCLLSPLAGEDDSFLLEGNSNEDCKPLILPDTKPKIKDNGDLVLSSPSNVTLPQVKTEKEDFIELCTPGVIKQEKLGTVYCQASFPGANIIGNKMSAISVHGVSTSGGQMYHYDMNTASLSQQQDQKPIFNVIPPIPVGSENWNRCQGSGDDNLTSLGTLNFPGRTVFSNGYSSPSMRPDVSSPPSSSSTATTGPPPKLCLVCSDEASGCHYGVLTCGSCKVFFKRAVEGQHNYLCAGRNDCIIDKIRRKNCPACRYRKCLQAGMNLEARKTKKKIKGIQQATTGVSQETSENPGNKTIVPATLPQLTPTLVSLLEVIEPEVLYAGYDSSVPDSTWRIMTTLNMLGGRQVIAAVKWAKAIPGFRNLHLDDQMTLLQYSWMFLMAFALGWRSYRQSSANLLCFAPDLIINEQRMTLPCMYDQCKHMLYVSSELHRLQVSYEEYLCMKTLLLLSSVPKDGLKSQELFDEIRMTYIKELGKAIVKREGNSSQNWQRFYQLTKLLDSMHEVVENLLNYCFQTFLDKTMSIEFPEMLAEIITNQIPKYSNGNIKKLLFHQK
Procedure, shortened: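 Antagonist-mode qHTS: compound titrations added to GRE-bla HeLa cells, then dexamethasone 2 nM final; 18 h, 37 C. CCF4 FRET fluorescence normalized to dexamethasone and DMSO; IC50 from Hill fit.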

[18] = molecular target: Peroxisome proliferator-activated receptor gamma (Homo sapiens) (UniProt P37231); assay: qHTS assay for small molecule antagonists of peroxisome proliferator-activated receptor gamma signaling (AID 588537; active = well fitted inhibition curve with a large enough effect in the signal ratio, with a control signal flat, not every such curve was filed as active; inconclusive = small, poorly fitted or top-dose-only effect, or effect the other way, or a change in a side signal; the % refers to the signal ratio;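 note: reporter cells co-stimulated with 50 nM rosiglitazone agonist during compound treatment; % of control where 0% means no effect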)
Chain of Peroxisome proliferator-activated receptor gamma (Homo sapiens) (P37231 whole entry, looked up): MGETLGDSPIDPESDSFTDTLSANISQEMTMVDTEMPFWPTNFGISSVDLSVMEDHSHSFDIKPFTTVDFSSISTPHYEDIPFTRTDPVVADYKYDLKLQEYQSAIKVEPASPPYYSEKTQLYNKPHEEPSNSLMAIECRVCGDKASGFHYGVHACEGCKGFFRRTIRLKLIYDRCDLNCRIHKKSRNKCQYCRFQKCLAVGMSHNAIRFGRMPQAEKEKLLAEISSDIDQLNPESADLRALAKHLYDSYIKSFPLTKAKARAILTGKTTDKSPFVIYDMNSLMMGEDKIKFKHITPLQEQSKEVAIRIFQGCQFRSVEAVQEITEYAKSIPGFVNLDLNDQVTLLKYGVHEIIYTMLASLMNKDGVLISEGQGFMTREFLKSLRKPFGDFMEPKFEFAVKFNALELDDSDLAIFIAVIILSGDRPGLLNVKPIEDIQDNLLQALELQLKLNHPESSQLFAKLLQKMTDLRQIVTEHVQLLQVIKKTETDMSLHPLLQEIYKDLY
Procedure, shortened: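 PPAR-gamma-UAS-bla HEK293 cells (3000/well, 1% charcoal/dextran-stripped FBS) were preincubated 6-6.5 h at 37 C, given titrated compounds, then stimulated with 50 nM rosiglitazone for 16 h. Beta-lactamase activity was read with CCF4 dye; IC50 came from Hill fits.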

[19] = molecular target: Androgen receptor (Homo sapiens) (UniProt P10275); assay: qHTS assay for small molecule agonists of androgen receptor signaling (AID 588515; active = well fitted curve in the direction sought with a large enough effect in the signal ratio, with a control signal flat; inconclusive = small, poorly fitted or top-dose-only effect, or effect the other way, or a change in a side signal; inactive = no such curve, though single readings can be large or run the other way; the % refers to the signal ratio; note: % is set by controls: 0 for no effect and ±100 for the full control effect); conditions: AR-UAS-bla HEK293, beta-lactamase ratio, agonist 16 h; active compounds read high
Procedure, shortened: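 EC50 and efficacy came from Hill fits of titrations (up to 92 uM) normalized to 30 nM R1881 as 100% and DMSO as 0%. Compound exposure was 16 h at 37 C on AR-UAS-bla HEK293 cells, with a 405/460/530 nm CCF4 fluorescence read.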

[20] = molecular target: Glucocorticoid receptor (Homo sapiens) (UniProt P04150); assay: qHTS assay for small molecule agonists of glucocorticoid receptor signaling (AID 588532; active = well fitted curve in the direction sought with a large enough effect in the signal ratio, with a control signal flat; inconclusive = small, poorly fitted or top-dose-only effect, or a change in a side signal; inactive = no such curve, though single readings can be large or run the other way; the % refers to the signal ratio;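 note: 100% = dexamethasone at 0.1 µM and 0% = DMSO only wells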); conditions: HeLa MMTV-bla, beta-lactamase ratio, agonist, 18 h; active compounds read high; percent of dexamethasone control, DMSO zero
Procedure, shortened: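 Stimulation of a glucocorticoid response element-driven beta-lactamase gene was measured in HeLa cells. Responses were scaled between DMSO basal and 0.1 uM dexamethasone, then fitted for half-maximal stimulation.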

NC[C@H](O)c1ccc(O)cc1
inactive: outcome [1] | outcome [2] | Potency [3] | outcome [4] | outcome [5] | outcome [6]

CC(C)N(CC[C@@](C(N)=O)(c1ccccc1)c1ccccn1)C(C)C
inactive: outcome [1] | outcome [2] | Potency [3] | outcome [4] | outcome [5] | outcome [6]

c1cncc([C@H]2CCCCN2)c1
active: Potency [7] 7.94 µM

COc1cc2c(c(OC)c1OC)-c1ccc(O)c(=O)cc1[C@@H](NC(C)=O)CC2
inactive: Potency [7]

CC(C)[C@@]1(NC(=O)[C@@H]2C[C@H]3c4cccc5[nH]cc(c45)C[C@@H]3N(C)C2)O[C@]2(O)[C@H]3CCCN3C(=O)[C@H](Cc3ccccc3)N2C1=O
active: Potency [7] 2.51 µM

CCCCCCCCCc1ccc(O)cc1
inactive: outcome [8] | Potency [9] | activity change % (negative = inhibition) [10] 4.44% | activation [11] 10.9% and 1.36%

O=C1C(Cl)=C(Cl)C(=O)C(Cl)=C1Cl
inactive: outcome [13]
active: Potency [12] 25.1 µM [inconclusive]

CN1[C@@H]2CC[C@H]1CC(O)C2 (stereo partly drawn)
inactive: Potency [7]

O=C1C=C2C=C[C@H]3C[C@@]2(O1)[C@H]1CCCCN31
inactive: Potency [7]

C[N+]1=Cc2cc3c(cc2CC1)OCO3
inactive: Potency [7]

CC[C@@]1(c2ccc(N)cc2)CCC(=O)NC1=O
inactive: outcome [1] | outcome [2] | Potency [3] | outcome [4] | outcome [5] | outcome [6]

COc1nc(NC(C)C)nc(NC(C)C)n1
inactive: Potency [12] | Potency [14] | outcome [15] | activation [16] 0.515% | Potency [17] | Potency [18] | activity change % (negative = inhibition) [10] 0.677% | activation [11] -1.56% | outcome [13]

CC(C)OC(=O)Nc1cccc(Cl)c1
inactive: Potency [14] | outcome [15] | activation [16] 2.06% | outcome [8] | Potency [18] | activity change % (negative = inhibition) [10] 12.8%

O=C(O)COc1cc(Cl)c(Cl)cc1Cl
inactive: activation [19] -1.88% | outcome [15] | activation [16] -6.14% | activation [20] -6.14% | Potency [17] | Potency [18] | Potency [9] | activity change % (negative = inhibition) [10] 7.44%
